Rows were chosen to be rich in hits. Some 2.4% of all compounds tested hit in one or more screens of this group.
D2 ag-1 = HTS Assay for Allosteric Agonists of the Human D2 Dopamine Receptor: Primary Screen for Agonists; AID 485358, 2010; HEK293 T-REx D2 cells, calcium flux agonist mode; hit rate 0.53% among 340,000; D(2) dopamine receptor (Homo sapiens), P14416; activation, % at 2 µM;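 active means activation over 3 SD above normal in the single-dose calcium agonist read, cut at about 30% in these data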; further: 0% is about no effect
Target sequence (P14416 whole entry, looked up): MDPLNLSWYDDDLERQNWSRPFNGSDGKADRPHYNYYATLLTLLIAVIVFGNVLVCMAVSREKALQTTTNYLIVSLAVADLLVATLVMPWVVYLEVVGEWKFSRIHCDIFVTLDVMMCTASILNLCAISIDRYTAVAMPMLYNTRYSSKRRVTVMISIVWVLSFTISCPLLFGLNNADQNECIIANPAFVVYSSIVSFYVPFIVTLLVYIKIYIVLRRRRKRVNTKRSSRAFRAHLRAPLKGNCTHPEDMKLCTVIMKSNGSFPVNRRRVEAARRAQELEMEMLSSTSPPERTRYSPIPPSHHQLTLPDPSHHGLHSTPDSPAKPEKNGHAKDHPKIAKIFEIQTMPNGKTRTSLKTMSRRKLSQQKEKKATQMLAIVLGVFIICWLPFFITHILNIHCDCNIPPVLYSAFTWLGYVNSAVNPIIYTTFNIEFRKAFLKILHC
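HEK293 Trex D2 cells, tetracycline-induced, o/n 30 C 5% CO2; no-wash Ca dye, RT 30–90 min; 10-cycle baseline, 23 nl cpd added, kinetic Ca read 180 s; agonist hits = positive Ca response.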
D2 ag-2 = Beta-Arrestin HTS for Positive Allosteric Modulators of the Human D2 Dopamine Receptor: Agonists. activation, % (test concentration not listed). AID 624465, 2012. DiscoveRx PathHunter D2 beta-arrestin, luminescence, 90 min; 100% = 57 uM dopamine signal. hit rate 0.084% among 360,000; in the data active means activation above about 40%; inconclusive means between about 15% and that limit
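Agonist mode: compounds alone added to overnight-plated D2 PathHunter cells for 90 min at 37 C, with 57 uM final dopamine (EC100) defining full response. Beta-arrestin recruitment detected by chemiluminescent reagent, read after 1 h at ambient temperature.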
D2 antagonist = HTS Assay for Allosteric Antagonists of the Human D2 Dopamine Receptor: Primary Screen for Antagonists. D(2) dopamine receptor (Homo sapiens), P14416. HEK293 TREx D2 cells, calcium flux, dopamine EC80. inhibition, % at 10 µM. hit rate 2% among 340,000. AID 485344, 2010; in the data active means inhibition above about 30%; inactive means below that, where a call was filed; further: 0% is about no effect
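Tetracycline-induced HEK293 TREx cells expressing D2 receptor forced-coupled to calcium signalling, loaded with no-wash calcium dye. Compounds added and calcium flux read 180 s, then dopamine added at EC80 and read a further 180 s.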
D2 PAM-1 = HTS Assay for Positive Allosteric Modulators of the Human D2 Dopamine Receptor: Primary Screen for Potentiators. HEK293 T-REx D2, calcium flux, EC20 dopamine potentiation. hit rate 0.34% among 340,000. AID 485347, 2010. potentiation, % at 10 µM. D(2) dopamine receptor (Homo sapiens), P14416;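 active means potentiation over 3 SD above the plate norm, cut at about 30% in these data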; further: 0% is about no effect
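Potentiation of an EC20 dopamine calcium response measured kinetically over 180 s, after a preceding 180 s compound-only read flagging agonists. Cells: inducible Hek293 Trex D2 line, 4000/well, cultured overnight at 30 C before dye loading.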
D2 PAM-2 = Beta-Arrestin HTS for Positive Allosteric Modulators of the Human D2 Dopamine Receptor: Potentiators | D(2) dopamine receptor (Homo sapiens), P14416 | DiscoveRx D2 beta-arrestin cells, luminescence, 90 min; 100% = 57 uM dopamine signal | potentiation, % (test concentration not listed) | hit rate 0.23% among 360,000 | AID 624464, 2012; in the data active means potentiation above about 50%; inconclusive means mostly about 30% to 49%
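PathHunter D2 cells, attached overnight at 37 deg C, received compound in DMSO plus dopamine at EC20 (50 nM final) for 90 min at 37 deg C. Beta-arrestin recruitment was read as luminescence after 1 h with detection reagent at ambient temperature.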
* = called active by the depositor; ? = inconclusive; . = not tested or not shown.

SMILES | D2 ag-1 | D2 ag-2 | D2 antagonist | D2 PAM-1 | D2 PAM-2
O=C(Nc1cccc(S(=O)(=O)N2CCOCC2)c1)c1ccc(N2CCCC2=O)cc1 | 0.8 | 0.3 | 11.1 | -12.0 | -1.3
Cc1cc(C)nc(SCC(=O)N2CCc3ccccc32)n1 | . | -2.4 | . | . | -2.3
O=C(C1CCC(CNS(=O)(=O)c2cccc3cccnc23)CC1)N1CCCC1 (stereo not drawn) | -1.9 | 0.6 | 10.6 | -4.0 | -2.7
NS(=O)(=O)c1ccc(CCNc2ncnc3c2c(-c2ccccc2)cn3-c2ccc(F)cc2)cc1 | -0.6 | -5.2 | 20.5 | -2.1 | -13.4
Cc1ccccc1C(=O)NC1CC2CCCC(C1)N2Cc1ccc(Cl)cc1 (stereo not drawn) | 0.7 | -7.4 | 75.6* | -23.5 | -27.2
CC1CC(C)CN(c2ccc(-n3cnnn3)cc2[N+](=O)[O-])C1 (stereo not drawn) | -0.1 | -7.0 | -3.8 | 0.8 | 2.1
CC(C)(C)[C@@H]1CCC(=O)N(CC[C@H](Sc2ccc(Br)cc2)c2ccccc2)CC1 | . | -0.3 | . | . | -25.6
CCN(CCO)C(=S)Nc1cc(S(=O)(=O)N(C)C)ccc1C | 2.4 | -2.7 | 50.6* | -23.6 | -11.4
Cc1cccc(-n2c(Cc3ccccc3)nnc2SCc2nc(-c3cccs3)no2)c1 | 0.0 | . | . | 0.3 | .
CC(C)(C)c1ccc(-c2nnc(-c3ccccc3NC(=O)c3cccc(C(F)(F)F)c3)o2)cc1 | -0.3 | . | . | 15.4 | .
O=C(Nc1ccc(Cl)cc1)N1CCC(c2nc(-c3ccccc3Cl)no2)CC1 | 0.3 | 3.1 | 31.2* | 0.5 | -16.0
Cc1ccc(-n2nnnc2SCc2ccc(C(=O)O)cc2)cc1C | 1.0 | -0.5 | 30.3* | -7.9 | 10.1
CC(C)Oc1cccc(NC(=O)C2(C)CCN2C(C)C)c1 (stereo not drawn) | . | -1.3 | . | . | -6.6
CC(C)Cn1cnc2c1c(=O)n(CC(=O)NC(=O)NC(C)(C)C)c(=O)n2Cc1ccccc1 | 0.1 | -3.1 | 13.5 | 31.1* | 2.1
CCN1CCCC1CNC(=O)c1[nH]c2ccc(OC)cc2c1C (stereo not drawn) | . | -4.6 | 40.1* | -34.6 | -22.2
CCN(C(=O)Cn1cc(S(=O)(=O)Cc2ccccc2Cl)c2ccccc21)c1ccccc1 | 0.3 | . | . | -7.0 | .
NS(=O)(=O)c1ccc(NC(=O)/C=C/c2cccc(Cl)c2)cc1 | 0.2 | 6.2 | 35.2* | -11.0 | -9.9
CN(C)c1cc(Nc2ccc(O)cc2)c([N+](=O)[O-])c2nonc12 | -1.5 | -6.8 | -5.6 | 8.8 | -3.8
CCc1nnc(NC(=O)CSc2nnc(CNc3ccc(Cl)cc3)o2)s1 | 0.3 | 5.6 | 49.9* | 9.2 | 3.6
COc1ccc(CNC(=O)C2CCC(=O)N(CCCN3CCCC3=O)C2)cc1 (stereo not drawn) | 0.6 | -6.0 | -1.8 | 7.6 | -27.1
Cc1ccccc1OCCN1C(=O)C(=O)c2cccc(C)c21 | 1.5 | -17.4 | -1.0 | 2.3 | -66.5
CC(=O)Nc1cccc(-c2ccnc3c2CC(C)(C(=O)NCc2ccncc2)O3)c1 (stereo not drawn) | . | -3.7 | . | . | -3.7
COCCCNC(=O)C1CCN(Cc2cc3ccccc3n2Cc2cccc(C)c2)CC1 | 0.1 | . | . | -3.8 | .
O=C(c1cc2ccccc2o1)N1CCN(Cc2ccc3c(c2)OCO3)CC1 | -0.5 | -0.9 | 77.7* | -19.1 | -32.8
CN1CCN(Cc2cccc(Oc3ccccc3)c2)CC1 | -0.3 | -0.7 | -0.7 | 6.3 | -28.2
SMILES | D2 ag-1 | D2 ag-2 | D2 antagonist | D2 PAM-1 | D2 PAM-2
COc1ccc(C(=O)N[C@H](C(=O)OCCCOC(=O)[C@@H](NC(=O)c2ccc(OC)cc2)C(C)C)C(C)C)cc1 | . | -1.9 | . | . | -1.9
Cc1cccc(NC(=O)CCn2cnnn2)c1C | 0.1 | . | . | -2.8 | .
O=C(Cn1c(=O)n(Cc2ccc(F)cc2)c(=O)c2sc3ccccc3c21)NCc1ccccc1Cl | . | . | . | -0.7 | .
Nc1cc(=O)[nH]c(SCC(=O)Nc2cc(Cl)cc(Cl)c2)n1 | -0.6 | -1.6 | 30.1* | -16.7 | -37.4
COc1ccc(CN2CCN(c3ccc(F)cc3)CC2)c(OC)c1OC | 7.7 | 5.9 | 33.3* | -30.8 | -41.0
Cc1cc(NS(=O)(=O)c2ccc(NC(=O)c3ccc(Cl)cc3[N+](=O)[O-])cc2)no1 | 0.9 | -4.6 | 40.7* | -0.8 | ?
Cc1cc2nc(-c3cccc(NC(=O)COc4ccc(C(C)C)cc4)c3)oc2cc1C | -0.6 | . | . | 2.4 | .
CCCCN(C(=O)Cc1cccc(F)c1)c1c(N)n(CCC)c(=O)[nH]c1=O | 2.0 | 0.4 | 36.5* | 6.0 | 0.2
O=C1CCN(CC2CCCCC2)C=C1C(=O)c1ccccc1 | . | -5.1 | . | . | -4.2
CC(=O)Nc1sc(N/N=C\c2ccccc2F)nc1-c1cccs1 | 0.5 | ? | -1.4 | -1.4 | 63.9*
N/C(=N\OC(=O)c1ccc(Cl)cc1)c1ccccn1 | 0.7 | 14.6 | -13.1 | 4.5 | 16.2
Cc1cc(Nc2nn(C)c(N)c2C#N)ccc1F | . | 0.6 | . | . | 0.0
N#C/C(=C\c1ccc(N2CCOCC2)o1)C(=O)Nc1ccc(O)cc1 | 17.1 | -7.8 | -0.6 | 12.1 | -12.6
CCCCn1c2ccccc2c2nnc(SCC(=O)Nc3ccc(NC(C)=O)cc3)nc21 | -0.7 | . | . | 7.0 | .
O=C(Nc1ccccc1Cl)C1CCN(c2nc3ccccc3nc2C(F)(F)F)CC1 | 0.1 | . | . | 11.9 | .
CC(C)CCCN1CCN=C1Nc1ccccc1 | -0.3 | 0.8 | 39.0* | 7.6 | -15.2
CN1C(=O)c2ccccc2Sc2ccc(NC(=O)c3ccc(C#N)cc3)cc21 | 0.5 | . | . | 4.3 | .
CCN(C(=O)c1coc(=O)c2ccccc12)c1ccccc1C | -0.7 | . | . | . | .
Cc1cc(N2CCC(N(C)C3CCCC3)CC2)nc2cc(O)ccc12 | 0.1 | -3.1 | 47.8* | 5.5 | -6.2
COc1ccccc1CN1C[C@@H]2C[C@@H](C3=Cc4cc(Cl)ccc4OC3)N3CCC[C@@]23C1=O | 1.1 | -1.4 | 30.6* | 5.9 | -1.6
COCCNC(=O)c1cccc(-n2c(C)nc3cccnc32)c1 | 0.2 | . | . | -3.9 | .
O=C(NCc1ccc(Cl)cc1)C1CCCN(C(=O)c2ccc(Cl)cc2)C1 (stereo not drawn) | -0.4 | -0.9 | 38.4* | 2.9 | -1.0
CCn1cnc2sc(C(=O)N(Cc3ccc(N(C)C)cc3)Cc3ccco3)c(C)c2c1=O | 0.5 | 0.6 | 31.6* | 2.5 | 5.3
Cc1ccc(/C=N/NC(=O)c2ccc(N(C)S(=O)(=O)c3ccccc3)cc2)cc1 | -0.1 | 0.8 | 48.3* | -5.0 | -7.0
Cc1cc(Cl)ccc1NC(=O)C(=O)NCc1ccco1 | -2.0 | . | . | -20.2 | .
N/C(=N\OC(=O)c1ccc(Cl)cc1Cl)c1cccnc1 | 1.0 | 50.5* | 9.7 | 6.4 | 9.1
CC1CCN(CCCOc2ccc(Cl)cc2Br)CC1 | 0.0 | -5.3 | 33.5* | -26.1 | -29.4

Assay outcomes deposited in PubChem BioAssay by National Center for Advancing Translational Sciences (NCATS).
